Data taken from publication PMC8159961, “Exploring protein hotspots by optimized fragment pharmacophores” (Nature Communications, 2021).
Unmarked numbers belong to inactive results. No rule for the calls is given here.

Each molecule was assayed against thrombin (human, UniProt P00734) (assay: primary screen, binary call; higher = more effect of the substance). Details: 200 µM.
Design: screenings were carried out in duplicate in one independent experiment
Procedure: Protease inhibitory assays were performed in transparent microtiter plates in a final volume of 200 µL with the use of chromogenic substrates. The reaction rates in the absence and in the presence of the inhibitor were measured; screenings were carried out in duplicate in one independent experiment and Ki values were determined in triplicate in two independent experiments.

Compound | Thrombin
CS(=O)(=O)c1ccc(OC(F)(F)F)cc1 | 0
Nc1ccc(-c2ccccc2)cc1C(=O)O | 0
COc1ccc(C2=CCNCC2)cc1 | 0
CN(C)c1cc(CN)ccn1 | 0
Fc1ccc(CC2CCCNC2)cc1 (stereo not shown) | 0
Fc1ccc2c(C3CCNCC3)c[nH]c2c1 | 0
CS(=O)(=O)Nc1ccc(C(=O)O)cc1 | 0
O=C1CCC(=O)N(c2ccccc2)N1 | 0
O=C(O)C1CCCN(C(=O)N2CCCC2)C1 (stereo not shown) | 0
COc1ccc(CN2CCNCC2)cc1F | 0
O=C(c1ccccc1F)N1CCNCC1 | 0
N#CC1CCS(=O)(=O)C1 (stereo not shown) | 0
Cc1nccn1Cc1cccc(C#N)c1 | 0
Oc1ccc(C2CCNCC2)cc1 | 0
c1ccc(Nc2nncs2)cc1 | 0
c1cnc2c(c1)NCCC2 | 0
C1=C[C@H]2O[C@@H]1c1ccccc12 | 0
O=C(NC1CC1)c1ccccc1O | 0
Cc1cc(C)c2c(=O)[nH]n(C)c2n1 | 0
Cc1nc(-c2ccccc2)cs1 | 0

Compound | Thrombin
O=C(O)c1cnc(-c2ccccc2)s1 | 1 (active)
Cc1ccc(C)n1Cc1ccccc1Cl | 0
N#CCCN1CCc2ccccc21 | 0
O=C1NC(=O)C2(CCc3ccccc32)N1 (stereo not shown) | 0
NC(=O)N1CCC(C(=O)O)CC1 | 1 (active)
c1ccc2c(N3CCNCC3)ccnc2c1 | 0
Clc1ccc2nnnn2n1 | 0
O=C(CN1CCNCC1)c1ccccc1 | 0
CC(CN)N1CCc2sccc2C1 (stereo not shown) | 0
O=C(O)C1CCN(c2ncccn2)CC1 | 1 (active)
Nc1ccc(SC(F)F)cc1 | 0
c1ccc2oc(C3CCCNC3)nc2c1 (stereo not shown) | 0
COc1ccccc1CC1CCNCC1.Cl | 0
O=C(O)c1cccc(Nc2ncccn2)c1 | 0
Cn1nc(C(F)(F)F)cc1O | 0
CN1CC(=O)NC1=O | 0
O=c1[nH]ncc2c1oc1ccccc12 | 0
Cn1c(N)nc2ccccc21 | 0
O=C1NC(=O)/C(=C\c2cccs2)N1 | 0
N#Cc1ccc(C(=O)N2CCOCC2)cc1 | 0
